HEK cytotox: Cytotoxic Profiling in HEK 293 Cell Line of Diverse Libraries Using Quantitative High-Throughput Screening. Potency, µM (titrated, usually from 115 µM), usual class: inhibitors. HEK 293 viability, ATP luminescence (CellTiter-Glo), 48-72 h. actives 6.6% (n = 94,000); further: nearly all actives have a fitted effect of over 60% in size
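250 HEK 293 cells/well; compound by pintool; incubated 48 or 72 hr at 37 degree Celsius; CellTiter-Glo added, 10 min RT, luminescence imaged.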
NIH3T3 tox: Cytotoxic Profiling in NIH 3T3 Cell Line of Diverse Libraries Using Quantitative High-Throughput Screening; Potency, µM (highest dose often 96.7 µM), actives largely listed as inhibitors; actives 4.3% (n = 94,000); NIH 3T3 viability, CellTiter-Glo ATP luminescence, 48-72 h; AID 1345082, 2018; further: nearly all actives have a fitted effect of over 55% in size
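Cytotoxicity was measured by CellTiter-Glo ATP luminescence after 48 or 72 h compound exposure at 37 °C. Mouse NIH 3T3 fibroblasts were seeded at 400 cells/well and dosed by 23 nL pin transfer.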
NPR1 antag: Natriuretic polypeptide receptor (hNpr1) antagonism - Primary qHTS; HEK293 hNpr1 GloSensor cGMP, ANP-stimulated luminescence; actives 1.6% (n = 76,000); Potency, µM (doses to about 46.3 µM), actives largely listed as inhibitors; calls by dose curve; further: nearly all actives have a fitted effect of over 60% in size
Target sequence (P16066 whole entry, looked up): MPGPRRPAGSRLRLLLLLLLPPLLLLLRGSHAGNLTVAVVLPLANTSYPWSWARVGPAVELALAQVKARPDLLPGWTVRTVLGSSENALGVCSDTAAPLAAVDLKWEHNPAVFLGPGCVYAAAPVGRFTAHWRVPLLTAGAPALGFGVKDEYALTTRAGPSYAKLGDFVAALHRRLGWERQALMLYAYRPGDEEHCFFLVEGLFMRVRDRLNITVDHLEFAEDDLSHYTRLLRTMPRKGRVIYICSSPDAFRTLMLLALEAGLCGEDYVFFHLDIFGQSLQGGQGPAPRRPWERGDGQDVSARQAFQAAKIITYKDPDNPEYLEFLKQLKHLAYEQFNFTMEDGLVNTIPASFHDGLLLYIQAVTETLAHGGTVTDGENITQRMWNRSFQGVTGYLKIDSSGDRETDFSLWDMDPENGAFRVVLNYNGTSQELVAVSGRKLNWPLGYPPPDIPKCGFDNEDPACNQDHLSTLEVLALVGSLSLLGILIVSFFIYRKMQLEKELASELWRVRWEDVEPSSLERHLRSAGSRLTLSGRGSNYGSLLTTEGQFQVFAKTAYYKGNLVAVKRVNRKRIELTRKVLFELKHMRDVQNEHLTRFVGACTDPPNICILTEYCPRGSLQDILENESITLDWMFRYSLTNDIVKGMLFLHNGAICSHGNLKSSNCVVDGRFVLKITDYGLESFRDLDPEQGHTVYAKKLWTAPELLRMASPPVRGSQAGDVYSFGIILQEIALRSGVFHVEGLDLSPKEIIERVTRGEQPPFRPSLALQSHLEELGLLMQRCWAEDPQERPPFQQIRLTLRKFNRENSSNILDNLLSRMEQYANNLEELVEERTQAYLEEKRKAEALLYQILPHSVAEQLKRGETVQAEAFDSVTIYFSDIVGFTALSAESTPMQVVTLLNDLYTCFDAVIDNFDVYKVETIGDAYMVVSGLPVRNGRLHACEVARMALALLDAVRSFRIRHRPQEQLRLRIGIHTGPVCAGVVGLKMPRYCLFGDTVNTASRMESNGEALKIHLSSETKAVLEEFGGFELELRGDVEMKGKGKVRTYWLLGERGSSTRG
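HEK293 cells stably expressing human Npr1 and cGMP GloSensor pGS-40F, loaded 2 h with 2% GloSensor reagent, given compound 30 min at room temperature. Luminescence read before and 20 min after 0.1 nM hNppA.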
HEK293 viab: GF-AFC viability counterscreen for inhibitors of alpha-synuclein gene (SNCA) expression | HEK-293-SNCA-luc viability, GF-AFC fluorescence, 24 h | Potency, µM (top dose mostly 57.1 µM), actives largely listed as cytotoxic | actives 0.12% (n = 150,000); further: nearly all actives have a fitted effect of over 30% in size
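Cytotoxicity counterscreen: after 24 h compound treatment of genome-edited SNCA-luciferase HEK-293 cells, live-cell protease substrate GF-AFC read by fluorescence after 30 min; activity scaled between DMSO (0%) and medium-only (-100%), curves Hill-fitted.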
SNCA expr inhib: Primary qHTS assay for inhibitors of alpha-synuclein gene (SNCA) expression; AID 1671194, 2021; HEK-293 SNCA-luciferase knock-in, luminescence, 24 h; actives 0.17% (n = 140,000); Potency, µM (titrated, usually from 57.2 µM), most hits filed as inhibitors; further: nearly all actives have a fitted effect of over 45% in size
FLuc inh: Firefly luciferase inhibition profiling of diverse chemical library using quantitative high-throughput screening; Luciferin 4-monooxygenase (Photinus pyralis), P08659; purified P. pyralis luciferase, luminescence, biochemical; Potency, µM (top dose mostly 115 µM), actives largely listed as inhibitors; actives 2.5% (n = 76,000); further: nearly all actives have a fitted effect of over 65% in size
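Inhibitors were tested against purified firefly luciferase in a biochemical, low-substrate format (both substrates at 10uM) and luminescence measured with a CCD imager.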
Hits are given with their value. The list is not random: actives were taken first. Their share in the collection is about 7.4%. Unless noted, the call rests on the fitted dose curve; in most records, active means well fitted curve in the direction sought with a large enough effect; inconclusive means small, poorly fitted or top-dose-only effect, or another doubt; inactive means no such curve, though single readings can be large; an effect the other way counts as inactive or inconclusive.

COC1CC(OC2CCC3(C=O)C(CCC4C3CCC3(C)C(C5=CC(=O)OC5)CCC43O)C2)OC(C)C1OC1OC(CO)C(O)C(O)C1O (stereo not drawn) was read as HEK293 viab inactive.
For C=C(C)C(=O)O[C@H]1[C@@H]2[C@H](C)C(=O)O[C@@H]2C[C@@H](C)[C@@H]2C=CC(=O)[C@]21C the results were HEK293 viab 4.6µM.
Screening COc1cc2c(cc1OCc1ccccc1)N(C(=O)c1c[nH]c3ccccc13)CC21CCN(C)CC1 returned HEK cytotox 22µM, NIH3T3 tox 20µM, NPR1 antag inactive, HEK293 viab 25µM, SNCA expr inhib inconclusive and FLuc inh inactive.
For COc1cc2c(cc1Oc1cccc(N(C)C)c1)NC(=O)C21CCN(c2ncccn2)CC1 the results were HEK cytotox inconclusive, NIH3T3 tox inconclusive, NPR1 antag inconclusive, HEK293 viab inactive, SNCA expr inhib inactive and FLuc inh inactive.
For CCCCOC(=O)N1C[C@H](C(=O)OCC)[C@H]2c3ccccc3NC(=O)[C@]21C the results were HEK cytotox inconclusive, NIH3T3 tox inactive, HEK293 viab inactive and SNCA expr inhib inconclusive.
For COc1ccc(-c2cc([C@H]3CN4CC[C@H]3C[C@@H]4CNC(=O)NCc3ccccc3)n(C)n2)cc1 the results were HEK cytotox inconclusive, NIH3T3 tox inconclusive, NPR1 antag inactive, HEK293 viab inactive, SNCA expr inhib inactive and FLuc inh inactive.
`CCC(C)(O)C1(C(=O)O)COC(=O)C1` (stereo not drawn) gave HEK293 viab inactive.
COc1cc2c(cc1OCc1ccccc1)N(C(=O)c1cc3ccccc3[nH]1)CC21CCN(C)CC1 was read as HEK cytotox 20µM, NIH3T3 tox 22µM, NPR1 antag inactive, HEK293 viab inconclusive, SNCA expr inhib inconclusive and FLuc inh inactive.
Screening COc1cc2c(cc1Oc1ccccc1)NC(=O)C21CCN(C(=O)C(C)C)CC1 returned HEK cytotox inconclusive, NIH3T3 tox inactive, NPR1 antag inactive, HEK293 viab inactive, SNCA expr inhib inactive and FLuc inh inactive.
Screening O=C(NC[C@H]1C[C@@H]2CCN1C[C@@H]2CN1CCN(c2ccc(F)cc2)CC1)Nc1cccc(F)c1 returned HEK cytotox 28µM, NIH3T3 tox 22µM, NPR1 antag inactive, HEK293 viab inactive, SNCA expr inhib inconclusive and FLuc inh inactive.
`COc1cc2c(cc1OCc1ccncc1)NC(=O)C21CCN(CC2CC2)CC1` gave HEK cytotox inactive, NIH3T3 tox 100µM, NPR1 antag inactive, HEK293 viab inactive, SNCA expr inhib inactive and FLuc inh inactive.
`COc1cc2c(cc1OCc1ccc(Cl)cc1)N(Cc1ccccc1)CC21CCN(C(C)=O)CC1` gave HEK cytotox inconclusive, NIH3T3 tox inconclusive, NPR1 antag inactive, HEK293 viab inactive, SNCA expr inhib inactive and FLuc inh inactive.
Screening O=C(O)COCC(=O)N1C[C@@H]2C[C@H](C1)c1ccc(-c3cc4ccccc4s3)c(=O)n1C2 returned HEK cytotox inactive, NIH3T3 tox inactive, NPR1 antag inactive, HEK293 viab inactive, SNCA expr inhib inactive and FLuc inh inconclusive.
`Cc1ncc2c(n1)C[C@@H]1CC[C@H]2N1C(=O)Nc1ccc2c(c1)OCCO2` gave HEK cytotox inactive, NIH3T3 tox inactive, NPR1 antag inactive, HEK293 viab inactive, SNCA expr inhib inactive and FLuc inh 32µM.
COc1cc2c(cc1Oc1cccc(N(C)C)c1)NC(=O)C21CCN(CC2CC2)CC1 was read as HEK cytotox inconclusive, NIH3T3 tox 79µM, NPR1 antag inconclusive, HEK293 viab inactive, SNCA expr inhib inactive and FLuc inh inactive.
For COc1ccc(-c2cc([C@H]3CN4CC[C@H]3C[C@@H]4CNS(=O)(=O)c3cccs3)n(C)n2)cc1OC the results were HEK cytotox inconclusive, NIH3T3 tox inconclusive, NPR1 antag inactive, HEK293 viab inactive, SNCA expr inhib inactive and FLuc inh inactive.
Screening COc1cc2c(cc1Oc1cccc(N(C)C)c1)NC(=O)C21CCN(Cc2nccn2C)CC1 returned HEK cytotox inconclusive, NIH3T3 tox inactive, NPR1 antag inactive, HEK293 viab inactive, SNCA expr inhib inactive and FLuc inh inactive.
`COc1cc2c(cc1OCc1ccccc1)N([S+](=O)([O-])c1cn(C)cn1)CC21CCN(C)CC1` gave HEK cytotox inconclusive, NIH3T3 tox inconclusive, NPR1 antag inactive, HEK293 viab inactive, SNCA expr inhib inactive and FLuc inh inactive.
C[C@@H]1CCC2[C@@H](C)C(=O)OC3O[C@@]4(C)CCC1[C@]32OO4 (stereo partly drawn) was read as HEK293 viab inactive.
For C[C@@H]1CN(Cc2ccc(F)cc2)CCN1C(=O)COc1ccc(Cl)cc1NC(N)=O the results were HEK293 viab inactive.
CC(C)=CCC[C@]1(C)C=Cc2c(O)c3c(c(CC=C(C)C)c2O1)O[C@]12C(=C[C@@H]4CC1C(C)(C)O[C@@]2(C/C=C(/C)C(=O)O)C4=O)C3=O was read as HEK293 viab 1.9µM.
Screening COc1cc2c(cc1OCc1ccccc1)N(C(=O)c1cccc3[nH]ccc13)CC21CCN(C)CC1 returned HEK cytotox inconclusive, NIH3T3 tox 20µM, NPR1 antag inactive, HEK293 viab inactive, SNCA expr inhib inactive and FLuc inh inactive.
For CC(=O)NC[C@H]1C[C@@H]2CCN1C[C@@H]2c1cc(-c2ccc3ccccc3c2)nn1C the results were HEK cytotox 56µM, NIH3T3 tox 32µM, NPR1 antag inactive, HEK293 viab inactive, SNCA expr inhib inactive and FLuc inh inconclusive.
Screening COc1cc2c(cc1OCc1ccncc1)NC(=O)C21CCN(Cc2ccccc2O)CC1 returned HEK cytotox 45µM, NIH3T3 tox inconclusive, NPR1 antag inactive, HEK293 viab inactive, SNCA expr inhib inactive and FLuc inh inactive.
Screening COc1ccc(-c2cc([C@H]3CN4CC[C@H]3C[C@@H]4CNS(=O)(=O)c3ccc(Cl)cc3)n(C)n2)cc1OC returned HEK cytotox 28µM, NIH3T3 tox inconclusive, NPR1 antag inactive, HEK293 viab inactive, SNCA expr inhib inactive and FLuc inh inactive.
For CN1CCN(C(=O)Cc2c[nH]c3ncc(-c4ccc(CO)cc4)cc23)CC1 the results were HEK cytotox inconclusive, NIH3T3 tox 25µM, NPR1 antag inactive, HEK293 viab inactive, SNCA expr inhib inactive and FLuc inh inactive.
Screening COc1ccc2c(c1)C1(CCN(S(=O)(=O)c3cccc(F)c3)C1)C(=O)N2C (stereo not drawn) returned HEK cytotox 45µM, NIH3T3 tox inactive, NPR1 antag inactive, HEK293 viab inactive, SNCA expr inhib inactive and FLuc inh inactive.

Source: PubChem BioAssay
